Measurements: PubChem BioAssay (EPA / NIEHS)
Results filed as inconclusive are left out. Active and inactive are the calls of the source. The calls were made as follows: active = hit-call score of the fitted dose curve at least 0.9, where 1 is the maximum; inconclusive = response in the unintended direction; inactive = score below 0.9.

read-out: sulfotransferase (SULT2A), SULT2A1 (gene 6822); assay: CLD_SULT2A_6hr: CellzDirect (CLD) Gene Expression Assay for sulfotransferase (SULT2A) at 6 hours (AID 2283669);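 also: hits raise transcript level above the DMSO vehicle baseline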
Procedure: CLD_6hr is a cell-based, multiplexed-readout assay that uses hepatocyte, a human liver primary cell, with measurements taken at 6 hours after chemical dosing in a 96-well plate.CLD_SULT2A_6hr is one of 16 assay component(s) measured or calculated from the CLD_6hr assay. It is designed to make measurements of mRNA induction, a form of inducible reporter, as detected with chemiluminescence signals by Quantitative Nuclease Protection Assay (qNPA) technology.Data from the assay component CLD_SULT2A_6hr was analyzed at the endpoint, CLD_SULT2A_6hr, in the positive analysis fitting direction relative to DMSO as the negative control and baseline of activity. Using a type of inducible reporter, gain-of-signal activity can be used to understand changes in the reporter gene as they relate to the gene SULT2A1. Furthermore, this assay endpoint can be referred to as a primary readout. To generalize the intended target to other relatable targets, this assay endpoint is annotated to the transferase intended target family, where subfamily is sulfotransferase.
Human hepatocyte cultures were treated daily for two consecutive days with fresh dosing solutions containing appropriate concentrations of the 320 ToxCast chemicals (chemical identities were blinded to CellzDirect and other ToxCast collaborators), vehicle control (0.2% DMSO), and positive control inducers as summarized in Table 1. Due to the large number of treatment groups and chemicals examined, the ToxCast chemicals were divided into two groups (spanning two independent cultures of hepatocytes from separate donor preparations (Hu778: ToxCast plates 1 and 2; Hu776: ToxCast plates 3 and 4). Each preparation of human hepatocyte cultures was treated with respective vehicle control, medium only control, set of six positive controls/reference chemicals for the five hepatic receptor pathways, and a subset of eight of the ToxCast chemicals (indoxacarb, pyrithiobac-sodium, norflurazon, cyhalofop-butyl, methomyl, thiram, acetochlor, and propiconazole). These replicate data, coupled with internal replicates designed within the blinded ToxCast chemical library, provided additional data to evaluate interindividual differences between hepatocyte preparations and their potential impact on chemical profiles.Cell morphology and integrity were evaluated using phase-contrast microscopy as an indicator of hepatocyte cell health (Tyson & Green, 1987). Cultures for each treatment group (i.e., media, vehicle [0.2% DMSO], positive control inducers [multiple concentrations], and the ToxCast chemicals [multiple concentrations]) were observed and cell morphology was assessed relative to vehicle control cultures at each harvest time point (0, 6, 24, or 48 h). […] Images were evaluated at the conclusion of the study to assess changes in cell integrity and account for the effects of chemical exposure on uncharacteristic changes in concentration-dependent gene expression profiles. The results from these determinations of apparent cytotoxicity were annotated (yes/no) alongside the corresponding qNPA data for reference.At the conclusion of each treatment period, hepatocyte cultures (96-well) were washed with 1 volume of HBSS, lysed by addition of 25 ul ArrayPlate lysis buffer (HTG, Tucson, AZ), and 70 ul/well of Denaturation Oil, denatured by incubation at 95C for 10 min, and frozen at approximately -70C until analysis by nuclease protection assay (qNPA) (Roberts et al., 2007). For qNPA analysis, cell lysates were thawed at 50C for approximately 30 min, qNPA probes were added, and samples were incubated at 95C for 10 min to begin the detection process by denaturing the target RNA, dissociating the duplexes and secondary structure hybridization. At the conclusion of the hybridization period, S1 nuclease reagent was added to each sample to digest all nonprotected nucleotides at 50C for 60-90 min. […]

Compound	outcome	AC50
COC(=O)C=C(C)OP(=O)(OC)OC	inactive	
CCCCNC(=O)OCC#CI	inactive	
COc1nc(C)nc(NC(=O)NS(=O)(=O)c2ccccc2Cl)n1	inactive	
CC(C)(C)c1ccc(CSc2cnn(C(C)(C)C)c(=O)c2Cl)cc1	inactive	
COc1ccc(C(c2ccc(OC)cc2)C(Cl)(Cl)Cl)cc1	inactive	
N#Cc1nn(-c2c(Cl)cc(C(F)(F)F)cc2Cl)c(N)c1S(=O)C(F)(F)F (stereo not given)	inactive	
N#CC(CCc1ccc(Cl)cc1)(Cn1cncn1)c1ccccc1 (stereo not given)	inactive	
CCCCOC(=O)c1ccccc1C(=O)OCCCC	inactive	
Cc1c(F)c(F)c(COC(=O)C2C(/C=C(\Cl)C(F)(F)F)C2(C)C)c(F)c1F (stereo not given)	inactive	
CC(C)C1(C)N=C(c2nc3ccccc3cc2C(=O)O)NC1=O (stereo not given)	inactive	
CNC(=S)S		7.49 µM (active)
CCOC(=O)C(Cl)Cc1cc(-n2nc(C)n(C(F)F)c2=O)c(F)cc1Cl (stereo not given)	inactive	
CCCCC(CC)COC(=O)c1ccccc1C(=O)OCC(CC)CCCC (stereo not given)	inactive	
Cc1ccc(-c2c(Cl)nc(C#N)n2S(=O)(=O)N(C)C)cc1		20 µM (active)
COC(=O)C(C)Oc1ccc(Oc2ccc(Cl)cc2Cl)cc1 (stereo not given)	inactive	
CC1=C(C(=O)Nc2ccccc2)SCCO1	inactive	
CCc1nn(C)c(C(=O)NCc2ccc(C(C)(C)C)cc2)c1Cl		2.8 µM (active)
OC(c1ccc(Cl)cc1)(c1cncnc1)c1ccccc1Cl (stereo not given)	inactive	
COC(=O)N(OC)c1ccccc1COc1ccn(-c2ccc(Cl)cc2)n1	inactive	
CCNc1nc(Cl)nc(NC(C)C)n1	inactive	

Compound	outcome	AC50
CON(C)C(=O)Nc1ccc(Cl)c(Cl)c1	inactive	
CCOP(=S)(OCC)SCn1c(=O)oc2cc(Cl)ccc21	inactive	
COc1nc(C)nc(NC(=O)NS(=O)(=O)c2ccccc2CCC(F)(F)F)n1	inactive	
CCCC1COC(Cn2cncn2)(c2ccc(Cl)cc2Cl)O1 (stereo not given)	inactive	
CO/C=C(/C(=O)OC)c1ccccc1Oc1cc(Oc2ccccc2C#N)ncn1	inactive	
C=CCC1=C(C)C(OC(=O)C2C(C=C(C)C)C2(C)C)CC1=O (stereo not given)	inactive	
O=C(O)COc1nc(Cl)c(Cl)cc1Cl	inactive	
CCOC(=O)CC(SP(=S)(OC)OC)C(=O)OCC (stereo not given)	inactive	
COc1cnc(OC)n2nc(NS(=O)(=O)c3c(OCC(F)F)cccc3C(F)(F)F)nc12	inactive	
CC1COC(Cn2cncn2)(c2ccc(Oc3ccc(Cl)cc3)cc2Cl)O1 (stereo not given)		20 µM (active)
COP(N)(=O)SC (stereo not given)	inactive	
COc1nc(NC(C)C)nc(NC(C)C)n1	inactive	
N#Cc1cc(Br)c(O)c(Br)c1	inactive	
CCOc1cc(Oc2ccc(C(F)(F)F)cc2Cl)ccc1[N+](=O)[O-]	inactive	
C=CCC1=C(C)[C@@H](OC(=O)[C@@H]2[C@@H](C=C(C)C)C2(C)C)CC1=O		20 µM (active)
CC(C)Oc1cc(-n2nc(C(C)(C)C)oc2=O)c(Cl)cc1Cl	inactive	
CCCN(CCC)c1c([N+](=O)[O-])cc(S(N)(=O)=O)cc1[N+](=O)[O-]	inactive	
COP(=S)(OC)Oc1nc(Cl)c(Cl)cc1Cl	inactive	
C#CCOS(=O)OC1CCCCC1Oc1ccc(C(C)(C)C)cc1 (stereo not given)	inactive	
Cc1cc(Cl)ccc1OCC(=O)O	inactive	
